# Assay outcomes deposited in PubChem by several laboratories.
# Shn3 inh set2: inhibitors of Schnurri-3 3'UTR reporter in osteoblasts. 0.52% of 360,000 active. Clone20 osteoblast Shn3 3'UTR firefly luciferase, 24 h. inhibition, % at 12.5 µM;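 active = mean inhibition of at least 75% with every replicate also reaching 75%; inconclusive = mean inhibition at least 75% but some replicate below; inactive = mean inhibition below 75%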
# PAX8 reporter: inhibitors of PAX8 transcriptional activity in RMG-I cells; RMG-I TPO-luciferase reporter, SteadyGlo, 24 h; inhibition, % at 12.6 µM; 1.2% of 360,000 active;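 active = mean replicate inhibition at least 60% with every replicate also reaching 60%; inconclusive = only one of the two criteria is met; inactive = mean below 60% and not all replicates reaching 60%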;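 also: luciferase light reporting Pax8 driven TPO promoter activity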
# CF NFkB block: blocks PAF-induced NF-kB reporter in cystic fibrosis cells; KKLEB NF-kB-GFP reporter, GFP fluorescence overnight; inhibition, % at 5 µM; 0.86% of 360,000 active;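 active = at least 50% inhibition at 5 µM, scaled per plate between neutral and stimulator controls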;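 also: PAF is a Pseudomonas aeruginosa culture filtrate used as stimulus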
# EWS-Fli block: blocks EWS/Fli oncoprotein-driven transcription. A673 NR0B1-luciferase reporter, viability-normalised. inhibition, % at 12.6 µM. 0.67% of 350,000 active;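 active = mean inhibition of at least 50% after viability correction, with every replicate also passing that limit; inconclusive = mean reaches 50% but only one of two replicates passes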;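 also: firefly luciferase signal divided by Alamar Blue viability fluorescence both relative to DMSO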
# LGR2 inh: blocks bursicon-induced cAMP signaling via Drosophila LGR2. HEK293 LGR2, CRE-luciferase, bursicon-stimulated, 4 h. inhibition, % at 9.99 µM. 0.35% of 380,000 active. AID 720647;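 active = drop in luminescence signal, shown as inhibition above about 50% in the replicate tests, limit read from the data, passing the limit was not always enough; inconclusive = probably only some replicates passing the limit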;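 also: agonist challenge used bursicon conditioned medium at about half maximal strength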
# KKLEB tox: CF airway cell cytotoxicity counter-screen. KKLEB CF airway cells viability, ATPlite luminescence, overnight; hits give low values; cells stimulated with P. aeruginosa culture filtrate. activity change (cytotoxicity), % at 5 µM. 0.36% of 360,000 active. AID 602141;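 active = corrected activity change at or below -50% at 5 µM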
# Hits are given with their value; – = inactive; ? = inconclusive; · = not tested or not shown. Sampled rows, rich in hits. Any-hit rate of the full collection: about 2%.
SMILES,Shn3 inh set2,PAX8 reporter,CF NFkB block,EWS-Fli block,LGR2 inh,KKLEB tox
C[C@H](CO)N1C[C@H](C)[C@@H](CN(C)C(=O)NC2CCCC2)Oc2ncc(-c3ccccc3F)cc2C1=O,·,–,·,–,–,·
COC(=O)C12OCC34C(CC5C(C)=C(O)C(=O)CC5(C)C3C(O)C1O)OC(=O)C(OC(=O)C=C(C)C)C24 (centres undefined),99,99,94,–,100,–
Cc1ccc(-n2c(C)c([N+](=O)[O-])c3ccc(O)c(CN(C)C)c32)cc1,–,–,82.3,·,·,–
C[C@H]1CN([C@@H](C)CO)C(=O)CCCn2nncc2CO[C@H]1CN(C)C(=O)Nc1ccccc1,–,–,–,–,–,–
CCOc1ccc(OCc2cccc(C(=O)N3CCCC3)c2)cc1,–,·,–,·,–,–
Cc1ccc2nc3n(c(=O)c2c1)-c1cc2ccccc2cc1C(=O)NC3Cc1ccc(O)cc1 (centres undefined),–,–,–,62,–,–
O=C(NCC[C@H]1CC[C@@H](NS(=O)(=O)c2ccc(F)cc2)[C@@H](CO)O1)Nc1ccc(F)cc1,·,–,·,–,–,·
CCN(CC)CCN1C(=O)/C(=C\c2ccc(Cl)c([N+](=O)[O-])c2)SC1=Nc1ccc(OC)cc1,96.4,–,98.6,59.7,–,-82.2
COc1ccc(CN(C)C[C@@H]2OCCCC[C@@H](C)Oc3ccc(NC(=O)Nc4ccc(C(F)(F)F)cc4)cc3C(=O)N([C@@H](C)CO)C[C@@H]2C)cc1,·,86.2,·,69.7,·,·
Cc1cc(C)cc(N2C(=O)C=CC2=O)c1,94.2,–,89.0,–,·,–
COc1ccc(C=C2c3ccccc3C(=O)c3ccccc32)c(OC)c1,–,–,–,51.7,–,–
CN(C)c1ccc(CCc2ccc(N)cc2)cc1,–,–,–,–,–,–
COC(=O)C1=CN(c2ccc(OC)cc2)C(N)=C(C#N)C1c1ccc(OC)cc1 (centres undefined),·,–,·,–,–,·
CCOC(=O)N1CCN(C(=O)c2cc(-c3ccc(OCC)cc3)nc3ccccc23)CC1,–,·,–,·,–,-75
Cc1cccc(C(=O)NNC(=O)c2c(O)c3ccccc3n(C)c2=O)c1,–,–,–,–,–,–
CN1CCN(c2ccc(NC(=O)c3sc4ccccc4c3Cl)cc2)CC1,–,–,–,–,64,–
O=C(Nc1ccccc1)N1CC(=O)N2[C@H](CO)[C@H](c3ccc(C#CC4CC4)cc3)[C@H]2C1,·,–,·,–,–,·
Cc1ccc(C(=O)N/N=C/c2ccc([N+](=O)[O-])s2)cc1,90,·,–,·,·,–
COc1ccc(NC(=O)c2ccc(NC3CC(=O)N(c4ccc(C)cc4C)C3=O)cc2)cc1 (centres undefined),–,–,–,–,–,-56
Cc1ccc(S(=O)(=O)N[C@H]2CC[C@H](CCNS(=O)(=O)Cc3ccccc3)O[C@H]2CO)cc1,·,–,·,–,–,·
CCCS(=O)(=O)c1cnc(C2COc3ccccc3O2)nc1N (centres undefined),–,–,–,85.5,94.5,–
CCN(CC)S(=O)(=O)c1ccc(N2CCOCC2)c(NC(=O)c2cc(-c3ccccn3)nc3ccccc23)c1,–,78,97,–,–,-89
CC(O)CNc1ncnc2nc[nH]c12 (centres undefined),–,–,–,·,·,–
COc1cccc(S(=O)(=O)N[C@H]2CC[C@H](CC(=O)NCc3ccccc3)O[C@@H]2CO)c1,·,–,·,–,–,·
CCOc1ccc(C(=O)N/N=C/c2ccc(-c3ccc(S(=O)(=O)Nc4ncccn4)cc3)o2)cc1,–,·,–,·,–,–
SMILES,Shn3 inh set2,PAX8 reporter,CF NFkB block,EWS-Fli block,LGR2 inh,KKLEB tox
Cc1ccc(S(=O)(=O)Nc2ccc3c(c2)C(=O)N([C@@H](C)CO)C[C@@H](C)[C@H](CN(C)S(C)(=O)=O)OCCCC[C@@H](C)O3)cc1,·,–,·,–,–,·
O=C(C[C@H]1CC[C@@H]2[C@H](COC[C@@H](O)CN2S(=O)(=O)c2cccc(Cl)c2)O1)Nc1ccc(-c2ccccc2)cc1,·,106,·,–,–,·
CN(C)CC#Cc1ccc([C@@H]2[C@@H](CO)N3CCCCN(S(=O)(=O)c4ccccc4)C[C@@H]23)cc1,·,–,·,–,–,·
O=C(N/N=C/c1c(O)ccc2ccccc12)c1ccc(Br)o1,–,–,–,·,–,–
O=C(Nc1nccs1)c1ccc2sc([C@H]3C[C@H](O)[C@@H](CO)O3)nc2c1,–,–,–,–,–,–
Cc1nn(C(C)(C)C)c(C)c1/C=N/OC(=O)Nc1ccc(Cl)cc1,·,79.3,–,87.1,98.5,-55.6
CN(C)C(=O)C[C@@H]1C=C[C@H](NC(=O)C2CC2)[C@H](CO)O1,·,·,·,–,–,·
COc1ccc(-n2ncc3c(N4CCCCC4)ncnc32)cc1,–,·,–,·,·,-82
C[C@H]1CN([C@@H](C)CO)S(=O)(=O)c2ccc(C#CC3CC3)cc2O[C@@H]1CN(C)C(=O)c1ccccc1,·,·,·,–,–,·
CO[C@@H](CN(C)Cc1cc(F)ccc1F)[C@H](C)CN(C(=O)Nc1ccc(F)cc1)[C@H](C)CO,·,·,·,–,–,·
COc1ccc(CNC[C@@H](CCCCN(C)Cc2ccc(OC)cc2)N2C[C@H](c3ccccc3)N(CCc3ccc(Cl)c(Cl)c3)C(=O)C2=O)cc1,95,·,62,·,·,-95
Cc1cc(C(=O)Nc2cccc3c2O[C@H](CN(C)Cc2ccc(Oc4ccccc4)cc2)[C@@H](C)CN([C@@H](C)CO)C3=O)n(C)n1,·,67.6,·,–,–,·
C[C@H](CO)N1C[C@H](C)[C@@H](CN(C)C(=O)NC2CCCC2)Oc2cc(C#Cc3ccc(F)cc3)ccc2S1(=O)=O,·,·,·,–,–,·
C[C@H](CO)N1C[C@H](C)[C@H](CN(C)C(=O)Nc2ccc(F)cc2)OCCCC[C@H](C)Oc2ccc(NC(=O)C3CCCCC3)cc2C1=O,·,–,·,–,83,·
COc1cc(/C=C2\CC/C(=C\c3cc(OC)c(OC)c(OC)c3)C2=O)cc(OC)c1OC,–,–,–,–,–,–
COC(=O)c1ccc(/C=C(\C#N)C(=O)NC(C)c2ccccc2)cc1 (centres undefined),–,–,77,–,–,–
c1ccc2c(NCCCN3CCOCC3)c3ccccc3nc2c1,·,–,·,?,90,·
COc1ccc(S(=O)(=O)Nc2ccc3c(c2)CC(=O)N([C@@H](C)CO)C[C@@H](C)[C@@H](CN(C)C(=O)Nc2ccc(C(F)(F)F)cc2)O3)cc1,·,–,·,–,–,·
